# High-throughput results deposited in PubChem BioAssay by National Center for Advancing Translational Sciences (NCATS).
# TDP1 cell noCPT = qHTS for Inhibitors of human tyrosyl-DNA phosphodiesterase 1 (TDP1): qHTS in cells in absence of CPT; DT40 Tdp1-/- hTDP1 cells, no CPT, ATP luminescence, 48 h; Potency, µM (series often up to 46.2 µM), hits mostly inhibitors; 420,000 tested, 15% active; note: nearly all actives have a fitted effect of over 55% in size
#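 Camptothecin absent (DMSO only). Human TDP1-complemented DT40 knockout cells, 400 cells/well, 37 °C for minimum 48 hr; ATP measured via CellTiter-Glo, 30 min dark incubation, luminescence.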
# ELG1 DNA repair = inhibitors of ELG1-dependent DNA repair in HEK293T cells; AID 504467; HEK293T ELG1-luciferase reporter, luminescence, 16 h; DNA damage induced by 5-fluorouridine; Potency, µM (series often up to 46.1 µM), actives largely listed as inhibitors; 330,000 tested, 2.3% active; note: nearly all actives have a fitted effect of over 55% in size
#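 HEK293T cells expressing luciferase-tagged ELG1 (2,000/well) received 5-Fluorouridine plus compound or DMSO for 16 hr at 37 °C. Luciferase was read by ONE-Glo luminescence after 30 min at room temperature.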
# Giardia killer = Giardia lamblia killing. 340,000 tested, 0.15% active. activity change, % at 7.66 µM, hits read low. Giardia lamblia trophozoite viability; in the data active = activity change below about -80%; inconclusive = between about -30% and that limit;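 note: parasites exposed to compound for two days anaerobically before the ATP read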
#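 Trophozoite viability was measured as ATP-dependent luminescence, read 15-30 min after reagent addition. Before that, parasites at 100 cells/well were exposed to compounds for 48 h, anaerobically, at 37 deg C.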
# TDP1 block = TDP1 (human) enzyme inhibition; Q9NUW8; recombinant TDP1, AlphaScreen DNA substrate cleavage; Potency, µM (titrated, usually from 130 µM), most hits filed as inhibitors; 350,000 tested, 0.28% active; AID 485290; note: nearly all actives have a fitted effect of over 40% in size
# Target sequence (Q9NUW8 whole entry, looked up): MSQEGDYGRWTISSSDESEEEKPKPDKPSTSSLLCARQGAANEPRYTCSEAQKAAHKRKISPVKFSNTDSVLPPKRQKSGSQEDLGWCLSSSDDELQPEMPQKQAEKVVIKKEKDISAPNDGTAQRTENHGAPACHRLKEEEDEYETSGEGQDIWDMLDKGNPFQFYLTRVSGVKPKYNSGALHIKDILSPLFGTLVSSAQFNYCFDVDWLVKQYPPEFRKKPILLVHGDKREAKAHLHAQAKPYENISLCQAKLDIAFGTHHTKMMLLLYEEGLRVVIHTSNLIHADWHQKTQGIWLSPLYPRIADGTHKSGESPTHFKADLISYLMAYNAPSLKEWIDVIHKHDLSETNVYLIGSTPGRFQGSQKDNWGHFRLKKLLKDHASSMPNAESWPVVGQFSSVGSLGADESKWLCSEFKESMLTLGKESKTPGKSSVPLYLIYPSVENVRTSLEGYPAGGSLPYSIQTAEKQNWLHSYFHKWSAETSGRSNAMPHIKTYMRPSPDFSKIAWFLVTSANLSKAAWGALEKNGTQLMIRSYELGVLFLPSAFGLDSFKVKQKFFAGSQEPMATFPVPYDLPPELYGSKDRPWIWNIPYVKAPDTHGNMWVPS
#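 Compounds were preincubated with Tdp1 (1 nM final) for 15 min at room temperature before substrate (15 nM final) started a 5 min reaction; beads (10 ug/ml final) were then added for 10 min before AlphaScreen detection.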
# IL-1B inflam inh = inhibitors of inflammasome signaling (IL-1 beta secretion); THP-1 LPS/ATP IL-1B secretion, AlphaLISA, 16 h; active compounds read low; activity change, % at 57.5 µM; 360,000 tested, 4.7% active; AID 743279; in the data active = activity change below about -50%; inconclusive = mostly about -30% to -49%
#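 THP-1 cells pretreated 1 hr with compounds (up to 57.5 uM final), then stimulated with LPS (250 ng/mL final) plus ATP (1.25 mM final); secreted IL-1B measured by AlphaLISA after 16 hr, decreased signal indicating inhibition.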
# TDP1 cell CPT = DT40-hTDP1 cell growth loss with CPT. 420,000 tested, 12% active. chicken DT40 Tdp1-/-;hTDP1 cells + 20 nM CPT, ATP luminescence, 48 h. Potency, µM (doses to about 46.2 µM), most hits filed as inhibitors. AID 686979; note: nearly all actives have a fitted effect of over 55% in size
#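 Chicken DT40 Tdp1-/- cells complemented with human TDP1, 400 cells/well, exposed to compounds plus 20 nM camptothecin for at least 48 h at 37 C; viability read as ATP content by CellTiter-Glo luminescence.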
# Hits are given with their value; 0 = inactive; ? = inconclusive; - = not tested or not shown. The list is not random: actives were taken first. Their share in the collection is about 19%. Unless noted, calls come from the whole dose curve; as a rule, active = well fitted curve in the direction sought with a large enough effect; inconclusive = small, poorly fitted or top-dose-only effect, or another doubt; inactive = no such curve, though single readings can be large; an effect the other way counts as inactive or inconclusive.
SMILES,TDP1 cell noCPT,ELG1 DNA repair,Giardia killer,TDP1 block,IL-1B inflam inh,TDP1 cell CPT
Cc1ccc(S(=O)(=O)Nc2ccc3c(c2)C(=O)N([C@H](C)CO)C[C@H](C)[C@@H](CN(C)C(=O)Nc2ccc(C(F)(F)F)cc2)O3)cc1,?,?,0,0,?,?
COc1cc(C(=O)N2CCCC(C)(C(=O)NS(=O)(=O)C3CC3)C2)cc(OC)c1OC (stereo unspecified),0.92µM,-,-,-,0,1.6µM
COc1cccc(Cn2c3ccc(NC(=O)CC(C)C(F)(F)F)cc3c(=O)n2C)c1 (stereo unspecified),?,-,-,-,0,?
COc1ccc(NS(=O)(=O)c2ccc(O)c(C(=O)OCC(=O)NC(C)C3CC4CCC3C4)c2)cc1 (stereo unspecified),0,0,0,-,0,0
CN(CC(=O)Nc1ccccc1Br)C(=O)CN1CCN(Cc2cccc(Cl)c2)CC1,?,18.3µM,0,0,0,?
CC1CC(C)CN(C2CCCCC2NS(=O)(=O)c2ccc(Cl)cc2)C1 (stereo unspecified),23µM,0,0,-,0,?
COc1ccc(Cc2c(-c3cccc(Cl)c3)nc3c(C)cc(Br)cn23)c(C)c1,2.6µM,-,-,-,?,2.6µM
O=C(c1cn(-c2ccccc2)nc1-c1ccc(Cl)cc1)N1CCOCC1,0,0,0,0,0,0
O=C(Nc1cccc(-c2nc3cccnc3s2)c1)c1ccco1,?,?,0,0,0,0
CCCc1nc(SCC(=O)Nc2nnc(SCC)s2)c2c(=O)n(C)c(=O)n(C)c2n1,2.91µM,0,0,-,0,4.11µM
COc1ccc(N=c2oc3cc(O)ccc3cc2C(=O)Nc2ccccn2)cc1OC,2.1µM,4.1µM,0,0,0,1.5µM
COc1ccc2oc(C(=O)Nc3nc(-c4ccccn4)cs3)c(C)c2c1,5.8µM,0,0,0,0,5.8µM
CCN1CCN(c2csc3ccc(Br)cc3c2=O)CC1,0,-,-,0,-,?
Cc1nc(C(=O)N(C)C)nn1-c1cc(Cl)cc(Cl)c1,0,0,0,0,0,0
Cc1nc(N)sc1C(=O)N/N=C/c1ccc([N+](=O)[O-])cc1,0,0,0,0,0,0
CC(C)c1ccc(S(=O)(=O)N2CCN(C(C)C(=O)Nc3ccccc3-c3ccccc3)CC2)cc1 (stereo unspecified),?,0,0,0,0,18.4µM
CCOC(=O)C(C(=O)OCC)N(C#N)c1nc(N(C)C)nc(N(C)C)n1,0,0,0,0,-100,0
FC(F)(F)c1cccc(OCCN2CCN(Cc3ccccc3)CC2)c1,?,0,0,0,0,21µM
Cc1ccccc1NC(=O)c1sc2nc3c(cc2c1N)CCCC3,3.26µM,-,-,-,-,?
Cc1cc(N2CCN(c3cccc(C)c3C)CC2)n2cnnc2n1,?,-,-,0,-,?
O=c1c2c(nc3n1CCCCC3)sc1c(O)c(Br)ccc12,0,?,0,0,0,0
CC1CCN(S(=O)(=O)c2cc([N+](=O)[O-])ccc2Cl)CC1,?,?,0,0,0,0
CC(=O)Nc1ccc(-c2noc(-c3csc([C@@H]4C[C@H](O)[C@@H](CO)O4)n3)n2)cc1,0,-,-,-,-55,0
CC(C)CCn1c(NCCc2ccccc2)nc2c1c(=O)n(C)c(=O)n2C,21µM,?,0,-,0,13µM
CCCCNC(=S)N1CCn2cccc2C1c1ccccc1 (stereo unspecified),?,?,0,0,0,?
Cc1nn(-c2ccc3nncn3n2)c(C)c1CCC(=O)Nc1ccc(OC(F)(F)F)cc1,?,-,-,0,-,?
Cc1cccc(Nc2c3c(nc4ccccc24)CCC3)c1,18.4µM,20.6µM,0,0,-,14.6µM
